# Where “and” joins values, the source holds several entries; their conditions need not be identical. Equal entries are not always repeated. Inconclusive results are not listed. Some compounds were tested as several samples or in several runs, with calls that do not always agree. Calls of active or inactive are those of the source. Calls follow the shape of the dose curve; as a rule, active = well fitted curve in the direction sought with a large enough effect; inconclusive = small, poorly fitted or top-dose-only effect, or another doubt; inactive = no such curve, though single readings can be large; an effect the other way counts as inactive or inconclusive.
# Legend:
# [1] = Identifying Small Molecule Inhibitors of Pancreatic Cancer Stem Cells (SN12C, Adherent) (AID 1259358);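 also: cell survival measured after 48 h of compound exposure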; also: potency is read from the fitted curve at half-maximal effect
# How it was run: (§1)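 Endpoint: ATP-based luminescence, 48 h drug exposure. Bortezomib at 9.2 uM final as full-kill control; DMSO vehicle as negative control; activity normalized between vehicle and cell-free wells.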
# [2] = Identifying Small Molecule Inhibitors of Pancreatic Cancer Stem Cells (A278, Adherent) (AID 1259361);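 also: viability read after 48 h compound exposure; nearly all actives have a fitted effect of over 35% in size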
# How it was run: as §1
# [3] = Identifying Small Molecule Inhibitors of Pancreatic Cancer Stem Cells (Panc1, Adherent) (AID 1259362); conditions: Potency: viability; also: potency is read from the fitted curve at half-maximal effect
# How it was run: (§2)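 Pre-formed 14-day tumor spheroids or adherent cells dosed and incubated 48 h, 37C, 5% CO2. Viability assessed by CellTiter-Glo.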
# [4] = Identifying Small Molecule Inhibitors of Pancreatic Cancer Stem Cells (A2780, Spheroid) (AID 1259357); conditions: Potency: A2780 spheroid viability; also: potency is read from the fitted curve at half-maximal effect;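 also: spheroids pre-formed over 14 days in stem cell medium on hydrogel; compound exposure lasted 48 h before the ATP luminescence read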
# How it was run: as §2
# [5] = P-glycoprotein substrates identified in KB-8-5-11 adenocarcinoma cell line, qHTS therapeutic library screen (AID 1346987); also: nearly all actives have a fitted effect of over 65% in size; also: potency is read from the fitted curve at half-maximal effect
# How it was run: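 P-gp-mediated resistance screen: KB-8-5-11 cells treated 72 h with compounds in dose-response. CellTiter-Glo viability.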
# [6] = Identifying Small Molecule Inhibitors of Pancreatic Cancer Stem Cells (Panc1, Spheroid) (AID 1259359); conditions: Panc1 spheroid cancer stem cell viability;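 also: potency is read from the fitted curve at half-maximal effect; compound exposure lasted 48 h before reading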
# How it was run: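 After a 4 h attachment period, compounds were pinned into wells and cultures held 48 h under standard incubator conditions. Viability was then measured as CellTiter-Glo luminescence following 10 min at room temperature.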
# [7] = P-glycoprotein substrates identified in KB-3-1 adenocarcinoma cell line, qHTS therapeutic library screen (AID 1346986); also: nearly all actives have a fitted effect of over 60% in size;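 also: potency is read from the fitted curve at half-maximal effect; potency is for cytotoxicity meaning loss of cell viability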
# How it was run: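 Compounds were tested in dose-response against KB-3-1 and KB-8-5-11 cells at 37 degree C for 72 h, and viability was measured by luminescence. AC50 values came from curve fitting with class-based activity calls.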
# [8] = qHTS assay to identify small molecule inhibitors of chordoma cells - UCH-2 (AID 1259356); also: series mostly up to about 46 µM
structure (smiles),measurement,setting,value
CC1=C(/C=C/C(C)=C/C=C/C(C)=C/C(=O)Nc2ccc(O)cc2)C(C)(C)CCC1,Potency,[1],inactive
same,IC50 (viability decrease),[2],3.32 µM (active)
same,Potency,[3],23.5 µM (active)
CC(=O)N(C)C1(c2ccccc2)CCN(CCC[C@]2(c3ccc(Cl)c(Cl)c3)CCCN(C(=O)c3ccccc3)C2)CC1,Potency,[4],18.7 µM (active)
same,Potency,[1],20.9 µM (active)
same,IC50 (viability decrease),[2],9.35 µM (active)
same,Potency,[5],10.5 µM (active) and 13 µM (active)
NC(CO)(CO)CCc1ccc(Sc2cccc(OCc3ccccc3)c2)cc1Cl,IC50 (viability decrease),[2],26.4 µM (active)
same,Potency,[3],inactive
same,Potency,[5],20.9 µM (active)
CC(=O)Nc1ccc([C@H](C)C(=O)Nc2ncc(C(C)C)s2)cc1,Potency,[6],8.33 µM (active)
same,Potency,[5],3.72 µM (active) and 3.66 µM (active)
CC(C)[C@H](CO)Nc1nc(Nc2ccc(C(=O)O)c(Cl)c2)c2ncn(C(C)C)c2n1,IC50 (viability decrease),[2],inactive
same,Potency,[3],inactive
same,Potency,[7],inactive
same,Potency,[5],inactive
CCOc1ccc(Nc2nc(-c3c(C)nc4ccccn34)cs2)cc1,Potency,[4],0.296 µM (active)
same,IC50 (viability decrease),[2],0.0264 µM (active)
same,Potency,[5],1 nM (active) and 36.6 nM (active)
CO[C@H]1C[C@@H]2CC[C@@H](C)[C@@](O)(O2)C(=O)C(=O)N2CCCC[C@@H]2C(=O)O[C@H]([C@H](C)C[C@@H]2CC[C@H](OCCO)[C@H](OC)C2)CC(=O)[C@H](C)C=C(C)[C@@H](O)[C@@H](OC)C(=O)[C@H](C)C[C@H](C)C=CC=CC=C1C,Potency,[1],18.7 µM (active)
same,Potency,[6],26.4 µM (active)
same,Potency,[5],3.32 µM (active)
COc1ccc(C2CC(c3ccccc3)=NN2c2ccc(S(N)(=O)=O)cc2)cc1 (stereo unspecified),Potency,[1],inactive
CC(C(=O)O)c1ccc(-c2ccccc2)c(F)c1 (stereo unspecified),outcome,[8],inactive
same,Potency,[5],inactive
CO[C@H]1C=CC=C(C)C(=O)NC2=CC(=O)C(NCCN(C)C)=C(C[C@@H](C)C[C@H](OC)[C@@H](O)[C@@H](C)C=C(C)[C@@H]1OC(N)=O)C2=O,Potency,[1],0.0935 µM (active)
same,IC50 (viability decrease),[2],0.0059 µM (active)
same,Potency,[5],7.43 µM (active)
COc1cc2ncnc(-n3nc(-c4ccccn4)nc3N)c2cc1OC,Potency,[4],inactive
same,Potency,[1],5.9 µM (active)
same,IC50 (viability decrease),[2],3.32 µM (active)
same,Potency,[3],18.7 µM (active)
same,Potency,[7],inactive
same,Potency,[5],inactive and 10 µM (active)
COc1cccc2c1CCCC2CCCN1CCN(C2CCCCC2)CC1 (stereo unspecified),Potency,[1],16.6 µM (active)
same,IC50 (viability decrease),[2],16.6 µM (active)
CC(C)(C)c1cc(C(=O)O)c(NC(=O)Nc2ccc3[nH]ncc3c2)s1,Potency,[4],inactive
same,Potency,[1],inactive
same,IC50 (viability decrease),[2],inactive
same,Potency,[7],inactive
same,Potency,[5],inactive
O=C(O)c1ccc(-c2cc3cccnc3c(-c3ccc4nonc4c3)n2)cc1,Potency,[1],inactive
same,IC50 (viability decrease),[2],inactive
O=C1C(Cl)=C(NCCN2CCOCC2)C(=O)c2ncccc21,Potency,[4],9.35 µM (active)
same,Potency,[1],6.62 µM (active)
same,Potency,[6],3.72 µM (active)
same,IC50 (viability decrease),[2],3.32 µM (active)
same,Potency,[3],1.66 µM (active)
same,Potency,[5],20.9 µM (active)
CN(C)C1CCN(C(=O)c2ccc(NC(=O)Nc3nc(N4CCOCC4)nc(N4CCOCC4)n3)cc2)CC1,Potency,[1],0.0074 µM (active)
same,IC50 (viability decrease),[2],0.0148 µM (active)
same,Potency,[5],14.8 µM (active)
CN1CCN(CCOc2cc(OC3CCOCC3)c3c(Nc4c(Cl)ccc5c4OCO5)ncnc3c2)CC1,Potency,[4],inactive
same,Potency,[1],1.87 µM (active)
same,IC50 (viability decrease),[2],20.9 µM (active)
same,Potency,[5],inactive
COc1cc(N2CCC(N3CCN(C)CC3)CC2)ccc1Nc1ncc(Cl)c(Nc2ccccc2S(=O)(=O)C(C)C)n1,Potency,[1],18.7 µM (active)
same,Potency,[6],0.418 µM (active)
same,IC50 (viability decrease),[2],6.62 µM (active)
same,Potency,[5],0.651 µM (active)
COCCCCC(=NOCCN)c1ccc(C(F)(F)F)cc1,outcome,[8],inactive
same,Potency,[5],20.9 µM (active)
c1ccc2c(-c3cnn4cc(-c5ccc(N6CCNCC6)cc5)cnc34)ccnc2c1,Potency,[1],26.4 µM (active)
same,Potency,[6],26.4 µM (active)
same,IC50 (viability decrease),[2],23.5 µM (active)
same,Potency,[3],20.9 µM (active)
Clc1ccc(-c2nc3sccn3c2C=NOCc2ccc(Cl)c(Cl)c2)cc1,Potency,[1],inactive
same,IC50 (viability decrease),[2],inactive
same,Potency,[5],inactive
CO[C@@H](C(=O)N1Cc2[nH]nc(NC(=O)c3ccc(N4CCN(C)CC4)cc3)c2C1)c1ccccc1,Potency,[1],0.743 µM (active)
same,IC50 (viability decrease),[2],0.0935 µM (active)
same,Potency,[7],1.3 µM (active)
N#Cc1ccc(NC(=O)Nc2ccccc2Br)c2n[nH]nc12,Potency,[1],inactive
same,Potency,[3],inactive
same,Potency,[5],inactive
OC[C@H]1O[C@@H](n2cnc3c2NC=NC[C@@H]3O)C[C@H]1O,Potency,[4],inactive
same,Potency,[1],inactive
same,IC50 (viability decrease),[2],20.9 µM (active)
same,Potency,[3],inactive
same,Potency,[5],inactive
CC(C)(C(=O)NCC(F)(F)C(F)(F)F)C(=O)N[C@@H]1C(=O)Nc2ccccc2-c2ccccc21,Potency,[1],inactive
same,Potency,[6],0.0015 µM (active)
same,IC50 (viability decrease),[2],inactive
same,Potency,[3],inactive
same,Potency,[7],inactive
same,Potency,[5],inactive

# Source: PubChem BioAssay (NCATS)
